Data on 27 compounds can be found in PubChem BioAssay (NCATS).

Results filed as inconclusive are left out. Unmarked numbers belong to inactive results. The source made the active and inactive calls. Calls come from the whole dose curve; as a rule, active = well fitted cell-killing curve with a large enough effect; inconclusive = small, poorly fitted or top-dose-only effect; inactive = flat fitted curve, though single readings scatter.
% is set by controls: 0 for no effect and ±100 for the full control effect; potency is the fitted concentration of half-maximal effect.

A short description of this experiment: qHTS of pediatric cancer cell lines to identify multiple opportunities for drug repurposing: Confirmatory screen for BT-12 cells (AID 1347112).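 Note: viability read after 48 h of compound exposure; nearly all actives have a fitted effect of over 55% in size.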 The conditions noted are these: BT-12 rhabdoid tumor cells, viability; series mostly up to 45.9 µM; activity change, negative = cytotoxic: at the top concentration. From the text: Drug repurposing or repositioning has been offered as a strategy for drug development in oncology programs. This approach has special potential for childhood cancers and other rare or orphan diseases, where the expected return on new drug development has been a disincentive to pharmaceuticals.
In this project we exploit the poly-pharmacology of drugs to discover new indications via phenotypic screening of a panel of 19 well-characterized cell lines derived from solid tumors seen in children and adolescents. The goal is to identify approved drugs with previously unrecognized anticancer properties that has the potential to reveal new mechanisms and biological processes involved in carcinogenesis or drug resistance. We employed a titration-based paradigm (quantitative high-throughput screening or qHTS), where all compounds were tested at multiple concentrations for their effect on cell viability. Concentration-response curves (CRCs) were derived directly from the primary screen, and both potency and efficacy values were used to identify compounds with robust bioactivity profiles. We screened the NIH Chemical Genomics Center (NCGC) Pharmaceutical Collection (NPC) and Mechanism Interrogation Plate (MIPE) small molecule collections of approved and investigational compounds against these cell lines; and measured metabolically active cells after 48 hours of compound treatment as a proxy for cell viability.
Assay Submitter: Nathalia J. Martinez, National Center for Advancing Translational Sciences, National Institutes of Health, Rockville, MD, USA; email: natalia.martinez@nih.gov
[1] Shen, M et al. Quantitative high-throughput phenotypic screening of pediatric cancer cell lines identifies multiple opportunities for drug repurposing. Oncotarget 2017 Dec 19;9(4):4758-4772. PMID 29435139.
The cells were obtained from University of North Carolina (UNC), Pediatric Preclinical Testing Program (PPT), and Coriell Institute (CI).
qHTS cell viability assay:
Cells were assayed in growth media at a density of 500-1,000 cells/well. Five microliters of cells were dispensed into 1,536-well, white, solid-bottom, TC-treated plates (Greiner Bio One) using a multidrop dispenser and incubated at 37 degrees C, 5% CO2, under a humidified atmosphere for 5 hours. Twenty-three nanoliters of compounds and controls (neutral control DMSO or positive control bortezomib at final concentration of 2.3 µM) were subsequently transferred by Kalypsys pintool. For primary screens, the MIPE collection was tested at 11-point dilutions (final concentrations range from 0.78 nM to 46 µM) and the NPC collection at 8-point dilutions (final concentrations range from 0.59 nM to 46 µM). Compounds tested in follow-up screens were assayed at 11-point dilutions. Cells were incubated for 48 hours, followed by addition of 3 µL of CellTiter-Glo (Promega). After a 15 min incubation at room temperature, samples were analyzed for luminescence intensity using a ViewLux High-throughput CCD imager equipped with clear filters.
In general terms: qHTS replaces the single test concentration by a dilution series.
In the case of `CC(C)[C@]12O[C@@H]1[C@@H]1O[C@]13[C@]1(O[C@H]1C[C@@H]1C4=C(CC[C@@]13C)C(=O)OC4)[C@H]2O`, the Potency is 0.0369 µM (active).

Turning to `C[C@@]12OC(=O)[C@]1([C@@H](O)[C@@H]1C=CCCC1)NC(=O)[C@H]2CCCl`, the Potency was 2.93 µM (active).

As to `C=CCON=C(C[C@H]1O[C@@H]2O[C@]3(C)CC[C@@H]4[C@H](C)CC[C@@H]([C@H]1C)[C@@]24OO3)[C@H]1O[C@@H]2O[C@]3(C)CC[C@H]4[C@H](C)CC[C@@H]([C@@H]1C)[C@@]24OO3`, the Potency was 0.261 µM (active).

Take `O=c1[nH]c2ccc(Cl)cc2c(N[C@@H]2CN3CCC2CC3)c1-c1nc2ccccc2[nH]1`: the Potency was 13.1 µM (active).

For the compound `CO[C@H]1CCC(O[C@H]2C[C@H]([C@]3(C)CC[C@]4(C[C@H](O)[C@@H](C)[C@@H]([C@@H](C)C=C(C)C(=O)[C@H](C)C[C@H](C)C(=O)O)O4)O3)O[C@]3(O[C@@H]([C@H]4O[C@@](O)(CO)[C@H](C)C[C@H]4C)C[C@H]3C)[C@H]2C)O[C@H]1C` (some centres not stated), the Potency is 2.93 µM (active).

Turning to `O=C(N[C@H]1CN2CCC1CC2)c1ccc(Cl)cc1`, the “activity change, negative = cytotoxic” value is 2.38%.

For the compound `CC(C)(C)C(O)C(Oc1ccc(Cl)cc1)n1cncn1` (configuration not stated), the “activity change, negative = cytotoxic” value is -8.18% [at 95.5 µM].

Regarding `C[C@@H]1O[C@@H](O[C@@H]2C=C3CC[C@@H]4[C@@H](CC[C@]5(C)[C@H](c6ccc(=O)oc6)CC[C@@]45O)[C@@]3(C)CC2)[C@H](O)[C@H](O)[C@H]1O`, the Potency is 0.0414 µM (active).

Turning to `O=C(O)COc1nc(Cl)c(Cl)cc1Cl`, the “activity change, negative = cytotoxic” value is 3.33% [at 95.5 µM].

As to `CC[C@@]1(O)C(=O)OCc2c1cc1n(c2=O)Cc2cc3ccccc3nc2-1`, the Potency was 0.827 µM (active).

Turning to `CS(=O)(=O)c1ccc(C(=O)C2C(=O)CCCC2=O)c([N+](=O)[O-])c1`, the “activity change, negative = cytotoxic” value is -6.1% [at 95.5 µM].

As for `O=C(O)CCCOc1ccc(Cl)cc1Cl`, the “activity change, negative = cytotoxic” value is -6.61% [at 95.5 µM].

In the case of `O=[N+]([O-])c1c(Cl)c(Cl)cc(Cl)c1Cl`, the “activity change, negative = cytotoxic” value is -5.43% [at 95.5 µM].

As for `CC[C@@H]1[C@@H](C)O[C@@](O)([C@@H](C)[C@H](O)[C@H](C)[C@H]2OC(=O)C=CC=C[C@@H](C)[C@@H]([C@@H](C)[C@@H](O)[C@H](C)[C@@]3(O)C[C@H](O[C@H]4C[C@H](O)[C@H](O)[C@H](C)O4)[C@H](CC)[C@@H](C)O3)OC(=O)C=CC=C[C@@H]2C)C[C@H]1O[C@H]1C[C@H](O)[C@H](O)[C@H](C)O1`, the “activity change, negative = cytotoxic” value was -6.49%.

As to `COc1cc2cc(c1Cl)N(C)C(=O)C[C@H](OC(=O)C(C)C)[C@]1(C)O[C@H]1[C@H](C)[C@@H]1C[C@@](O)(NC(=O)O1)[C@H](OC)C=CC=C(C)C2`, the Potency is 0.0016 µM (active).

In the case of `CC1=C(O)C(=O)C=C2C1=CC=C1[C@@]2(C)CC[C@@]2(C)[C@@H]3C[C@](C)(C(=O)O)CC[C@]3(C)CC[C@]12C`, the Potency was 3.29 µM (active).

`CC(C)(O)C=CC(=O)[C@](C)(O)[C@H]1[C@H](O)C[C@]2(C)[C@@H]3CC=C4[C@@H](C=C(O)C(=O)C4(C)C)[C@]3(C)C(=O)C[C@@]12C`: the Potency is 1.31 µM (active).

With `Cc1ccccc1-n1c(Cn2cnc3c(N)ncnc32)nc2cccc(C)c2c1=O`, the “activity change, negative = cytotoxic” value was 6.37%.

For the compound `COc1ccc2c(c1)CN(C)CC2c1ccc(Cl)c(Cl)c1` (configuration not stated), the “activity change, negative = cytotoxic” value is -14.7%.

For the compound `CC(=O)[O][Hg][c]1ccccc1`, the Potency is 4.65 µM (active).

Consider `Cc1ccccc1-n1c(Cn2ncc3c(N)ncnc32)nc2cccc(C)c2c1=O`, for which the Potency was 18.5 µM (active).

Turning to `CC(C)N[C@@H]1CCn2c(=O)[nH]c3cccc(c32)[C@@H]1O`, the “activity change, negative = cytotoxic” value is -1.49%.

For `C[C@@H]1CC[C@@]2(OC1)O[C@H]1C[C@H]3[C@@H]4CC=C5C[C@@H](O[C@@H]6O[C@H](CO)[C@@H](O[C@@H]7O[C@@H](C)[C@H](O)[C@@H](O)[C@@H]7O)[C@H](O)[C@@H]6O[C@@H]6O[C@@H](C)[C@H](O)[C@@H](O)[C@@H]6O)CC[C@]5(C)[C@@H]4CC[C@]3(C)[C@@H]1[C@H]2C`, the Potency was 9.27 µM (active).

For the compound `CCC(=O)OC1CCC2C3CCC4=CC(=O)CC[C@@]4(C)C3CC[C@]12C` (some centres not stated), the “activity change, negative = cytotoxic” value was -3.66%.

Turning to `O=C1C(I)=CC(=C(c2cc(I)c(O)c(I)c2)c2ccccc2C(=O)O)C=C1I`, the “activity change, negative = cytotoxic” value is 0.58%.

Consider `Cc1[nH]nc2ccc(-c3cncc(OC[C@@H](N)Cc4c[nH]c5ccccc45)c3)cc12`, for which the Potency is 4.14 µM (active).

Regarding `C[C@H]1CCCC=CC2C[C@H](O)C[C@@H]2[C@H](O)C=CC(=O)O1` (some centres not stated), the Potency is 0.165 µM (active).
